Screening data as filed in PubChem.
A selection: hits, their analogues and other compounds. The true share with any hit is near 19%.
IL-1B inflam inh – blocks inflammasome-driven IL-1 beta release; AID 743279; THP-1 LPS/ATP IL-1B secretion, AlphaLISA, 16 h; stronger effect = lower value; 360,000 compounds, 4.7% hits; activity change, % at 57.5 µM; in the data active = activity change below about -50%; inconclusive = mostly about -30% to -49%
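Secreted IL-1B measured by AlphaLISA bead assay after 16 h compound exposure of THP-1 cells; compounds (final up to 57.5 uM) added 1 h before LPS (250 ng/mL) and ATP (1.25 mM) stimulation; lower signal means less secretion.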
DT40 TDP1 no CPT – qHTS for Inhibitors of human tyrosyl-DNA phosphodiesterase 1 (TDP1): qHTS in cells in absence of CPT; Potency, µM (top dose mostly 46.2 µM), inactives show top-dose activity change, negative = growth inhibition, actives largely listed as inhibitors; 420,000 compounds, 15% hits; DT40 Tdp1-/- hTDP1 cells, no CPT, ATP luminescence, 48 h; note: potency is the fitted concentration of half-maximal effect; nearly all actives have a fitted effect of over 55% in size
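Chicken DT40 Tdp1-/- cells complemented with human TDP1, screened without camptothecin (DMSO vehicle only), 400 cells/well. Compounds pin-transferred, cells incubated at 37 °C for at least 48 hr. Growth read as ATP-dependent luminescence (CellTiter-Glo, 30 min at RT).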
TDP1 cell CPT – growth inhibition of DT40 Tdp1-/-;hTDP1 cells with camptothecin (screen for TDP1 inhibitors) | chicken DT40 Tdp1-/-;hTDP1 cells + 20 nM CPT, ATP luminescence, 48 h | Potency, µM (titrated, usually from 46.2 µM), without a hit: top-dose activity change, negative = growth inhibition, actives largely listed as inhibitors | 420,000 compounds, 12% hits; note: potency is the fitted concentration of half-maximal effect; nearly all actives have a fitted effect of over 55% in size
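Chicken DT40 Tdp1-/- cells stably complemented with human TDP1 were seeded at 400 cells/well in medium containing 20 nM camptothecin, exposed to pin-transferred compounds, and grown at 37 °C for at least 48 hr. Viability was read as ATP luminescence.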
HT1080 IDH1KD tx – HT-1080 IDH1 knockdown cell toxicity (counter line); 360,000 compounds, 2% hits; Potency, µM (series often up to 46.1 µM), without a hit: at the top dose activity, negative = toxicity, hits mostly cytotoxic; HT-1080 IDH1 knockdown viability, ATP luminescence, 48 h;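 note: potency is the fitted concentration of half-maximal effect; 0% = DMSO wells and -100% = cell-free medium wells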
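CellTiter-Glo luminescence after 48 h compound exposure at 37 degrees C of IDH1-knockdown HT-1080 cells in 5% FBS RPMI. %Activity scaled between DMSO wells and cell-free media wells, with curves fitted and assigned curve classes.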
uPA surface inh – cell surface uPA generation inhibition | AID 540303 | cell surface uPA generation assay, qHTS | Potency, µM (titrated, usually from 38.3 µM), for the others: at the top dose activity change, negative = inhibition, usual class: inhibitors | 330,000 compounds, 0.31% hits; active = well fitted inhibition curve with a large enough effect; inconclusive = small, poorly fitted or top-dose-only effect; inactive = no such curve, though single readings can be large or run the other way; tested in mouse RAW 264.7 cells; note: potency is the fitted concentration of half-maximal effect; nearly all actives have a fitted effect of over 55% in size
HT1080-NT tox – kills 2HG-producing HT-1080-NT fibrosarcoma cells; 360,000 compounds, 1.6% hits; AID 686970; HT-1080-NT fibrosarcoma viability, CellTiter-Glo ATP luminescence, 48 h; Potency, µM (titrated, usually from 46.1 µM), without a hit: at the highest dose activity, negative = less viability, usual class: cytotoxic;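 note: NT is the 2HG producing partner of a matched IDH1 knockdown line; potency is the fitted concentration of half-maximal effect; 0% = DMSO-treated cells and -100% = media-only wells without cells; nearly all actives have a fitted effect of over 55% in size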
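Fibrosarcoma NT cells, 750 per well in 5% FBS RPMI, were exposed to compound for 48 hours. Viability: CellTiter-Glo luminescence.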
Starred values were filed as active, the others as inactive; ? = inconclusive; · = no result shown; [ ] = dose if it differs, or a comment. Unless noted, calls come from the whole dose curve; as a rule, active = well fitted curve in the direction sought with a large enough effect; inconclusive = small, poorly fitted or top-dose-only effect, or another doubt; inactive = no such curve, though single readings can be large; an effect the other way counts as inactive or inconclusive. Unless noted, % is set by controls: 0 for no effect and ±100 for the full control effect.

SMILES	IL-1B inflam inh	DT40 TDP1 no CPT	TDP1 cell CPT	HT1080 IDH1KD tx	uPA surface inh	HT1080-NT tox
COc1ccc(C(=O)c2c[nH]c(C(=O)N=CN(C)C)c2)cc1	6	-29%	-13%	11%	9%	7%
CCOc1ccc(-c2nnc(SCC(=O)c3ccc(F)cc3)n2-c2ccccc2)cc1	·	?	13µM*	·	·	·
CCc1ccc(CNC(=O)C2CCCN(c3nn4cc(-c5ccc(F)cc5)nc4s3)C2)cc1 (configuration not stated)	·	16µM*	16µM*	·	·	·
O=C(c1cscn1)N1CCOc2ccc(CN3CCC(Oc4cccnc4)CC3)cc2C1	·	0.29µM*	?	·	·	·
C=CCn1c(SCCN2C(=O)c3ccccc3C2=O)nc2scc(-c3ccccc3)c2c1=O	-5	?	?	9%	2%	12%
Cc1nn(CC(=O)Nc2cccnc2)c(C)c1[N+](=O)[O-]	18	16%	-2%	8%	6%	14%
Cn1c(CNC(=O)CCNC(=O)c2cccc(Cl)c2)cc(=O)n(C)c1=O	-4	9%	1%	-6%	5%	13%
O=S1OC(c2ccccc2)c2cc(Cl)ccc21 (configuration not stated)	-111*	-18%	-17%	-11%	-9%	-4%
Cc1ccc(-n2c(COc3ccccc3)n[nH]c2=S)cc1	18	10%	8%	29%	2%	6%
CCN(CCCNC(=O)CN1N=C(c2ccc(OC)cc2)CCC1=O)c1cccc(C)c1	·	18µM*	?	·	·	·
Cc1ccccc1CN1C[C@@H]2C[C@@H](c3cn[nH]c3-c3ccc(F)cc3)N3CCC[C@@]23C1=O	-51*	21µM*	18µM*	-26%	-2%	?
Cc1ccc2c(c1)N(C(=O)CCC(=O)NCc1cccnc1)CC(C)O2 (configuration not stated)	13	-7%	-6%	-8%	-11%	10%
COc1ccccc1C1CN(Cc2cnn(C)c2C)Cc2ccccc2O1 (configuration not stated)	·	-21%	-2%[9.04 µM]	·	·	·
CSc1cccc(NC(=S)N(CCCN2CCCC2)Cc2cccn2Cc2ccc(Cl)cc2)c1	?	9.2µM*	?	?	-4%	18µM*
COc1ccc(NC(=O)N(C)[C@H]2C[C@H]3c4[nH]c5ccccc5c4CCN3C(=O)[C@H]2[C@H](C)O)cc1	1	?	-25%	-4%	·	-4%
CCNC(=S)NNc1ccccc1	-95*	5.2µM*	3.3µM*	6.5µM*	-2%	8.2µM*
OCc1ccccc1SSc1ccccc1CO	-99*	3.3µM*	2.3µM*	?	-6%	?
O=C(NNC(=S)NC1CCCCC1)c1ccc(Cl)s1	-12	15µM*	-24%	-23%	·	-4%
CCOc1cc(/C=C2/SC(=S)N(CC3CCCO3)C2=O)ccc1O (configuration not stated)	-7	23µM*	?	-1%	?	2%
CCOc1ccc(CCNC(=O)c2cn(C)c3ccc(S(=O)(=O)N4CCOCC4)cc3c2=O)cc1OCC	-22	?	?	2%	5%	-6%
COc1ccc(S(=O)(=O)Nc2ccccc2C(F)(F)F)cc1	20	?	2%	?	·	-8%
CC(C)(C)C1CCc2onc(C(=O)N3CCOCC3)c2C1 (configuration not stated)	-9	-20%	-25%	3%	·	27%
O=C(NNC(=S)NC(=O)c1cccs1)c1ccc(O)cc1	-1	?	23µM*	-23%	-18%	?
COc1ccc(CCNC(=O)COc2ccc(N(C)S(=O)(=O)c3ccc(Cl)cc3)cc2)cc1	-14	?	23µM*	-10%	-2%	-2%
COc1ccccc1N1CCN(C(=O)C2CC2)CC1	9	-11%	8%	16%	-1%	17%
SMILES	IL-1B inflam inh	DT40 TDP1 no CPT	TDP1 cell CPT	HT1080 IDH1KD tx	uPA surface inh	HT1080-NT tox
COc1ccc(/C=N/NC(=O)COc2ccccc2-c2ccccc2)cc1	106	0.65µM*	0.58µM*	0.82µM*	-7%	2.3µM*
CC(C)CCN1C(=O)c2ccccc2CC1(C)C(=O)NC1CCC(C)CC1 (configuration not stated)	·	?	-10%	·	·	·
CC(C)NC(=O)CSc1cn(CC(=O)N2CCCCCC2)c2ccccc12	·	-21%	-13%	·	·	·
C=CC[C@H](CC(=O)NCCO)C(=O)N[C@H](COC(=O)[C@@H](CC=C)Cc1ccc(F)cc1)C(C)(C)C	-10	18µM*	?	0%	0%	-4%
N#C/C(=C\c1ccc(-c2ccc([N+](=O)[O-])cc2)o1)C(=O)Nc1nc(-c2cccs2)cs1	-14	?	?	0%	-6%	3%
CCN1C(=O)[C@H]2[C@@H](c3ccc(-c4cccc(Cl)c4)c(OC)c3)N[C@@](CC(C)C)(C(=O)OC)[C@H]2C1=O	-61*	?	?	0%	-28%	-12%
CCOC(=O)c1sc(N2C(=O)C(O)=C(C(=O)c3ccco3)C2c2ccc([N+](=O)[O-])cc2)nc1C (configuration not stated)	134	-4%	16%	-4%	-3%	-8%
CCC1C(=O)NCCN1Cc1ccc2c(c1)CN(Cc1ccc(F)c(OC)c1)CCO2 (configuration not stated)	·	-7%	-6%[9.04 µM]	·	·	·
O=C(NCCc1ccc(Cl)cc1)C1CCN(C(=O)c2ccc(F)cc2)CC1	36	18µM*	?	2%	9%	-13%
COc1ccc(NC(C)=O)cc1S(=O)(=O)NCc1ccc2c(c1)OCO2	0	-17%	-10%	1%	·	-1%
COc1ccc(CNCC(O)(c2ccc(F)cc2)c2ccc(F)cc2)cc1	-89*	13µM*	?	?	-8%	?
O=C(c1cc2sccc2n1Cc1ccc(F)cc1)N1CCCc2ccccc21	?	23µM*	?	-25%	-4%	-12%
Cc1cc(Oc2cccc3c2S(=O)(=O)N(C2CCCC2)CC(COCc2ccccc2)O3)cc(C)c1C (configuration not stated)	28	16µM*	23µM*	-1%	1%	?
CCOC(=O)CC(NC(=O)CCc1c(C)nc2cc(-c3ccccc3)nn2c1C)c1ccc(C)cc1 (configuration not stated)	·	18µM*	16µM*	·	·	·
Cc1ccc(C(=O)c2coc3ccc(O)c(CN4CCN(C)CC4)c23)cc1	-54*	18µM*	13µM*	-18%	4%	-6%
Cc1oc(-c2ccc(C(F)(F)F)cc2)nc1CN(Cc1ccccn1)C[C@@H]1CCC(=O)N1	18	?	?	-2%	-13%	1%
O=C(c1ccc(S(=O)(=O)N2CCCCC2)cc1)N(c1ccccn1)C1CCCCC1	2	?	23µM*	27%	4%	24%
COCC1CCCN(Cc2cn(Cc3ccccc3)nc2-c2cc3ccccc3o2)C1 (configuration not stated)	-76*	?	26µM*	16µM*	-7%	?
COc1ccccc1NC(=O)C1=C(C)Nc2c(C(=O)Nc3ccc(F)cc3)cnn2C1c1ccc(Cl)cc1 (configuration not stated)	·	?	13µM*	·	·	·
